# Bioassay records from PubChem.
# L major viab: Leishmania major promastigote growth inhibition, primary screen. inhibition, % at 10 µM. hit rate 9% among 200,000. Leishmania major promastigotes, resazurin fluorescence viability; in the data active = inhibition above about 50%;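 also: promastigotes grown with compound for 44 hours at 28 °C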
# RAM inhibit: inhibitors of the yeast RAM network, primary screen, dse1pr::URA3 reporter, 5-FOA selection. inhibition, % at 50 µM. hit rate 1.8% among 190,000. AID 868, 2007. S. cerevisiae dse1pr::URA3 reporter, 5-FOA growth OD615, 2 d; analog-sensitive cbk1-as2 kinase mutant strain;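 active = inhibition above a set limit, 3 SD over mean compound inhibition, cut at about 8.4% in these data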;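 also: 0% = DMSO-only wells with no growth and 100% = 10 µM 1-NA-PP1 full growth; inhibition rescues growth on 5-FOA so higher OD means more RAM inhibition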
# CHOP inh: inhibitors of CHOP promoter induction, primary screen, cell-based, unfolded protein response, luciferase reporter | inhibition, % at 10 µM | CHO-K1 CHOP-promoter luciferase, tunicamycin-induced, 15-18 h | hit rate 3.8% among 220,000;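 active = compounds that reduced the stress-induced luciferase reporter signal by more than about 70% of percent inhibition, limit read from the data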;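 also: 0% = tunicamycin plus vehicle and 100% = wells without tunicamycin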
# WT yeast gro inh: growth inhibition of WT strain, primary screen, mitochondrial fusion inhibitor project, WT and mutant strains, chemical genetic. mitochondrial fusion phenotypic screen. inhibition, % at 10 µM. hit rate 2.1% among 190,000; in the data active = inhibition above about 58%; tested in S. cerevisiae
# The depositor's hits bear a star; x = no result shown. In the library only some 13% were active in any assay of this set; here they are far more common.
SMILES,L major viab,RAM inhibit,CHOP inh,WT yeast gro inh
Cc1ccc(NC(=O)COC(=O)CNC(=O)c2ccco2)cc1,-1,-1,3,-20
CC(C)(C)NCCOc1ccc2ccccc2c1,11,4,-7,6
COc1cc(/C=N/OCC(=O)Nc2cc(C)cc(C)c2)ccc1OCc1ccc(Cl)cc1,96*,7,-2,36
C/C(=N\N1CCN(C2c3ccccc3-c3ccccc32)CC1)c1cccnc1,10,-1,17,6
CN(Cc1ccccc1)C(=O)Cn1c(=O)oc2cc(S(=O)(=O)N3CCCC3)ccc21,100*,1,11,2
Cc1cc(C)n(CC(=O)O)c(=O)c1[N+](=O)[O-],0,-1,-3,-7
CC(OC(=O)c1nc(-c2ccccc2)n(-c2ccccc2)n1)C(=O)Nc1cc(Cl)cc(Cl)c1 (stereo unspecified),0,4,12,15
Fc1ccc2c(c1)C(c1ccncc1)=NNC(c1ccc(Br)cc1)=N2,1,0,38,30
COC(=O)C1=C(C)NC(C)=C(C(=O)OC)C1c1ccc(-c2cccc(Cl)c2Cl)o1,79*,1,39,34
Cc1ccccc1OCC(=O)N1N=C(C(F)(F)F)CC1(O)C(C)(C)C (stereo unspecified),6,9.2*,68,40
CCOC(=O)C(C)S(=O)(=O)c1ccc(C(F)(F)F)cn1 (stereo unspecified),-5,0,4,0
COc1cccc(C2C3=C(N=c4s/c(=C\c5ccccc5O)c(=O)n42)c2ccccc2CC3)c1OC (stereo unspecified),13,6,22,10
CSc1nnc(CSCc2ccc(Cl)cc2Cl)n1-c1ccccc1,-3,6,79*,x
COc1ccc(C2CC(c3ccccc3)=NN2C(=S)Nc2ccccc2)cc1 (stereo unspecified),37,4,-1,15
CCOC(=O)N1CCc2c(sc(NC(=O)c3ccc(Cl)s3)c2C(N)=O)C1,82*,3,16,24
COc1ccc(/C=C/C(=O)NCCCc2ccccc2)cc1,-6,2,26,0
CCN1CCCC1CNC(=O)C1CCN(Cc2nc(-c3cccc(Br)c3)oc2C)CC1 (stereo unspecified),99*,-1,-27,-4
CN(C)/C=C/C(=O)c1cc(F)cc(C(F)(F)F)c1,-1,0,12,-9
O=C(NCC1CCCN(Cc2ccccc2F)C1)c1cccc(C(F)(F)F)c1 (stereo unspecified),61*,1,36,7
CN=c1scc(-c2ccccc2F)n1/N=C(\C)c1cccnc1,15,2,9,71*
Cc1cc(C)c(NC(=O)CSc2nc3c(c(=O)n2C)SC(C)C3)c(C)c1 (stereo unspecified),3,2,50,8
COc1ccc(C(O)C(CN2CCOCC2)c2ccccc2)cc1 (stereo unspecified),89*,-1,8,-4
Cc1ccc(CNCc2cccnc2)cc1,93*,2,15,-20
Cc1cccc(N=N/C(=C\O)C(=O)c2cccs2)c1,76*,1,37,31
CCOc1ncnc2c1oc1nc(CC(C)C)c3c(c12)CC(C)(C)OC3,10,10*,-7,17
SMILES,L major viab,RAM inhibit,CHOP inh,WT yeast gro inh
CCOC(=O)C1=C(N)N2C(=O)C(C)SC2=C(C(=O)OC)C1c1ccccc1OC (stereo unspecified),-3,0,82*,x
CN(C(=O)/C(N=Nc1cccc(C(F)(F)F)c1)=C(\O)C(F)(F)F)c1ccccc1,0,7,73*,70*
O=S(=O)(NC1CCCC1)c1ccc(S(=O)(=O)N(Cc2cccs2)CC2CCCO2)cc1 (stereo unspecified),17,9.6*,18,-3
CCN1C(=O)CSC1=NC1C2CC3CC(C2)CC1C3 (stereo unspecified),7,0,76*,-16
Cc1cc(C(=O)CSc2nc3ccccc3[nH]2)c(C)n1CC1CCCO1 (stereo unspecified),27,0,74*,6
CC(C)CN1C2CCCC1CC(NC(=S)NCc1ccco1)C2 (stereo unspecified),34,1,3,5
O=C(Nc1ccc(NC(=O)c2cccs2)c(Cl)c1)c1ccco1,59*,0,-3,-4
CN(Cc1ccccc1)C(=O)c1cccc(NC(=O)c2ccco2)c1,100*,0,43,15
CN(C)c1ccc(C(=S)N2CCN(Cc3ccccc3)CC2)cc1,20,2,23,32
CCCC(=O)NC(=S)N1CCN(c2ccc([N+](=O)[O-])cc2)CC1,70*,5,59,7
